Several values for one entry are separate records, joined by “and”; a condition that tells them apart may be missing. Equal values may be shown once. Some compounds were tested as several samples or in several runs, with calls that do not always agree. Activity calls are given as the source filed them. Rule for the calls: active = hit-call score of the fitted dose curve at least 0.9, where 1 is the maximum; inactive = score below 0.9.
Experiments:
[1] = read-out: Vascular cell adhesion molecule 1 (VCAM1), VCAM1 (gene 7412); experiment: BSK_4H_VCAM1: BioMAP Diversity Plus: 4H Assay for Vascular cell adhesion molecule 1 (VCAM1) Biomarker Activity (AID 2283033); conditions: primary human endothelial cells (HUVEC); actives raise or lower the signal
Method in brief: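 In this human endothelial (HUVEC) system, biomarker ELISA was run 24 h after compound addition, and total protein in parallel wells was assessed by SRB at 560 nm; DMSO served as negative control.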

[2] = read-out: Interferon-gamma inducible Protein 10 (IP10), CXCL10 (gene 3627); experiment: BSK_BE3C_IP10: BioMAP Diversity Plus: BE3C Assay for Interferon-gamma inducible Protein 10 (IP10) Biomarker Activity (AID 2283034); conditions: primary human bronchial epithelial cells; actives raise or lower the signal
Method in brief: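 BE3C cells (human bronchial epithelial, primary); 24 h exposure; ELISA for IP-10; DMSO-referenced bidirectional fit.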

[3] = read-out: Monokine induced gamma interferon (MIG), CXCL9 (gene 4283); experiment: BSK_BE3C_MIG: BioMAP Diversity Plus: BE3C Assay for Monokine induced gamma interferon (MIG) Biomarker Activity (AID 2283035); conditions: primary human bronchial epithelial cells; actives raise or lower the signal
Method in brief: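 hu bronchial epithelial 1° cells, 24 h cpd; MIG by ELISA; bidirectional fit, DMSO = baseline.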

[4] = read-out: Transforming growth factor beta 1 (TGFb1), TGFB1 (gene 7040); experiment: BSK_BE3C_TGFb1: BioMAP Diversity Plus: BE3C Assay for Transforming growth factor beta 1 (TGFb1) Biomarker Activity (AID 2283036); conditions: primary human bronchial epithelial cells; actives raise or lower the signal
Method in brief: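 TGF-b1 measured via ELISA, 24 h after chemical dosing of human bronchial epithelial cells (BE3C). Overt cytotoxicity assessed in parallel by SRB (0.1%, TCA-fixed, 560 nm); analysis bidirectional relative to DMSO.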

[5] = read-out: Plasminogen activator inhibitor-1 (PAI1), SERPINE1 (gene 5054); experiment: BSK_BE3C_PAI1: BioMAP Diversity Plus: BE3C Assay for Plasminogen activator inhibitor-1 (PAI1) Biomarker Activity (AID 2283037); conditions: primary human bronchial epithelial cells; actives raise or lower the signal
Method in brief: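 In this multiplexed primary-cell system, bronchial epithelial cells receive test chemical and are sampled at 24 h. PAI-1 is read by ELISA, with DMSO serving as negative control for bidirectional fitting.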

[6] = read-out: urokinase plasminogen activator (uPA), PLAU (gene 5328); experiment: BSK_BE3C_uPA: BioMAP Diversity Plus: BE3C Assay for urokinase plasminogen activator (uPA) Biomarker Activity (AID 2283038); conditions: primary human bronchial epithelial cells; actives raise or lower the signal
Method in brief: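 Primary human bronchial epithelial cells, uPA measured by ELISA 24 h after dosing. Bidirectional change relative to DMSO; cytotoxicity checked in parallel cultures by sulforhodamine B total-protein staining.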

[7] = read-out: Urokinase-type plasminogen activator receptor (uPAR), PLAUR (gene 5329); experiment: BSK_BE3C_uPAR: BioMAP Diversity Plus: BE3C Assay for Urokinase-type plasminogen activator receptor (uPAR) Biomarker Activity (AID 2283039); conditions: primary human bronchial epithelial cells; actives raise or lower the signal
Method in brief: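 Chemically treated human bronchial epithelial cells (lung primary) are assayed for uPAR by ELISA after 24 h, with data fitted in both directions using DMSO as negative control.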

[8] = read-out: Interleukin-6 (IL6), IL6 (gene 3569); experiment: BSK_CASM3C_IL6: BioMAP Diversity Plus: CASM3C Assay for Interleukin-6 (IL6) Biomarker Activity for (AID 2283040); conditions: primary human coronary artery smooth muscle cells; actives raise or lower the signal
[9] = read-out: Tissue plasminogen activator (tPA), PLAT (gene 5327); experiment: BSK_BE3C_tPA: BioMAP Diversity Plus: BE3C Assay for Tissue plasminogen activator (tPA) Biomarker Activity (AID 2283041); conditions: primary human bronchial epithelial cells; actives raise or lower the signal
Method in brief: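 Using human lung primary bronchial epithelial cells, tPA was measured by ELISA 24 h after dosing; data fitted relative to DMSO.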

[10] = read-out: Interleukin-8 (IL8), CXCL8 (gene 3576); experiment: BSK_CASM3C_IL8: BioMAP Diversity Plus: CASM3C Assay for Interleukin-8 (IL8) Biomarker Activity (AID 2283042); conditions: primary human coronary artery smooth muscle cells; actives raise or lower the signal;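 note: IL-8 protein level quantified by ELISA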

Measured: AC50

CC(C)(C)c1ccc(O)c(C(C)(C)C)c1
active: [1] 9.93 µM | [2] 31.7 µM | [3] 36.1 µM | [4] 27.8 µM | [5] 31.6 µM | [6] 30.7 µM | [7] 36.3 µM | [8] 13.6 µM | [9] 27.5 µM | [10] 27.2 µM

O=C(OCCOCCOC(=O)c1ccccc1)c1ccccc1
inactive: all assays above

CCC(=C(c1ccc(O)cc1)c1ccc(OCCN(C)C)cc1)c1ccccc1
active: [1] 10.3 µM | [2] 8.38 µM | [3] 9.95 µM | [4] 9.79 µM | [5] 12 µM | [6] 9.93 µM | [7] 9.55 µM | [8] 24.6 µM | [9] 8.8 µM | [10] 24.4 µM

COc1ccc([N+](=O)[O-])cc1N
not listed: [1]
inactive: all other assays above

NCC(F)(F)C(F)(F)C(F)(F)C(F)(F)C(F)(F)C(F)(F)C(F)(F)F
not listed: [4]
inactive: all other assays above

CC(O)CO (stereo unspecified)
inactive: all assays above

CCCCCCCCC(=O)O
inactive: all assays above

CCc1nn(C2CCCCC2)c2cc(C3(C#N)CCC(C(=O)O)CC3)ccc12 (stereo unspecified)
active: [1] 27 µM | [2] 15.2 µM | [3] 28 µM | [5] 4.33 µM | [6] 3.48 µM | [7] 5.01 µM | [8] 11.1 µM
inactive: [4] | [9] | [10]

OC1CCC(C2CCCCC2)CC1 (stereo unspecified)
inactive: all assays above

CCCOC(=O)c1ccc(O)cc1
inactive: all assays above

CC[C@H](C)[C@@H](C(=O)O)n1sc2ccccc2c1=O
inactive: all assays above

FC(F)(I)C(F)(F)C(F)(F)C(F)(F)C(F)(F)C(F)(F)I
active: [2] 18.4 µM and 16.9 µM and 45.2 µM | [3] 45.1 µM [middle of 5 runs] | [5] 24.9 µM [middle of 5 runs] | [6] 40.3 µM [middle of 5 runs] | [7] 43.5 µM [middle of 5 runs] | [8] 35.9 µM [middle of 5 runs] | [10] 30 µM [middle of 5 runs]
inactive: [9]

C#C[C@]1(O)CC[C@H]2[C@@H]3CCC4=CC(=O)CC[C@@H]4[C@H]3CC[C@@]21C
inactive: all assays above

CCCCCCCC(=O)O
inactive: all assays above

CC(C)(C)c1cccc(C(C)(C)C)c1O
inactive: all assays above

CCc1ccc(CCOc2ccc(CC3SC(=O)NC3=O)cc2)nc1 (stereo unspecified)
inactive: all assays above

NC(=O)N(O)[C@@H]1C=C[C@H](Oc2cccc(Oc3ccc(F)cc3)c2)C1
active: [2] 30.7 µM | [9] 5.68 µM
inactive: all other assays above

Source: PubChem BioAssay (EPA / NIEHS)
